Measurements published in PubChem BioAssay AID1851 (National Center for Advancing Translational Sciences (NCATS), 2009).
“And” between values parts separate entries of the source, which are not always exact repeats. Identical values can stand only once. The campaign covered roughly 16,000 compounds. About 2,600 (16%) were called active. Not shown: some 20% with an inconclusive outcome. Calls come from the whole dose curve; as a rule, active = well fitted curve in the direction sought with a large enough effect; inconclusive = small, poorly fitted or top-dose-only effect, or effect the other way; inactive = no such curve, though single readings can be large or run the other way. A selection follows. Some compounds were tested as several samples or in several runs, with calls that do not always agree.

The compounds below were run against Cytochrome P450 2D6 (Homo sapiens) (UniProt P10635) (assay: Cytochrome panel assay with activity outcomes). Settings: recombinant CYP, pro-luciferin dealkylation, luminescence, p450-cyp2d6; series mostly up to 57.1 µM.
% is set by controls: 0 for no effect and ±100 for the full control effect.

Chain of Cytochrome P450 2D6 (Homo sapiens) (P10635 whole entry, looked up): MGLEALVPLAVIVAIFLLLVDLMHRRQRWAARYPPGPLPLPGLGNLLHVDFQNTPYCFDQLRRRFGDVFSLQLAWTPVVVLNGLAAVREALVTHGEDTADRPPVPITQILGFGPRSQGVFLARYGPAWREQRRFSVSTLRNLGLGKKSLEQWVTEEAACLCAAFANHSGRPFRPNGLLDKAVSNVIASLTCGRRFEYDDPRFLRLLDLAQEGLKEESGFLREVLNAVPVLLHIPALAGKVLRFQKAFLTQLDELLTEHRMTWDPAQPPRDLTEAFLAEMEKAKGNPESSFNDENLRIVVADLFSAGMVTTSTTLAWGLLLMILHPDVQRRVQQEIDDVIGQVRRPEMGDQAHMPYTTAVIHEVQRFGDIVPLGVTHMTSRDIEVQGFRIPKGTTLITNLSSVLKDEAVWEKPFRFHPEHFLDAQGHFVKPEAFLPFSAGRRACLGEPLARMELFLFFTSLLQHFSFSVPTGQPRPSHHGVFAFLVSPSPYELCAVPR

Compound	AC50	activity, negative = inhibition
O=C(/C=C/c1ccccc1)N1CCN(Cc2nc3ccccc3c(=O)[nH]2)CC1	inactive	–
Cc1ccc(OCCCN2C(=O)C(=O)c3cccc(C)c32)cc1	14.1 µM (active)	–
CC1(C)CC(O)CC(C)(C)N1CC(O)COCCOc1ccc(Br)cc1 (stereo unspecified)	14.1 µM (active)	–
CN(C)S(=O)(=O)c1ccc(NC(=O)COC(=O)c2ccccn2)cc1	inactive	–
COc1ccc(-n2c(CNc3ccc(C)cc3)nnc2SCC(=O)Nc2nc(-c3ccccc3)cs2)cc1	inactive	–
CN(C)c1ccc(-c2ccc3ncnc(N(C)C)c3c2)cc1	inactive	–
CN1CCN(c2nc(-c3ccccc3)cc(C(F)(F)F)n2)CC1	17.8 µM (active)	–
c1ccc2c(c1)CCCc1cc(NCCN3CCOCC3)nnc1-2	inactive	–
CCOc1ccc(CC(=O)C2C(=O)CCCC2=O)cc1OCC	inactive	–
CC(C)=CCC/C(C)=C/CO/N=C1/C[C@@H](O)[C@@H](O)[C@@H]2[C@@H]3C(=O)N(C[C@@H]4CCCO4)C(=O)[C@H]3CC[C@H]12	–	-9.15% [at 11.4 µM] (inactive)
CN(Cc1ccco1)c1ncncc1-c1ccccc1Cl	12.6 µM (active)	–
O=C(Nc1cccc(Cl)c1Cl)c1snnc1-c1ccccc1	10 µM (active)	–
COc1ccc(-n2c(CNC(=O)c3cc(OC)c(OC)c(OC)c3)n[nH]c2=S)cc1	inactive	–
C=CCNc1sc(C(=O)c2ccc(C)cc2)c(N)c1C#N	inactive	–
COc1cccc(Cn2c(=O)c(-c3ccccc3)nc3cnc(N(C)C)nc32)c1	inactive	–
Cc1nc(NC(N)=S)sc1C(=O)Nc1ccccc1	inactive	–
CCCC[C@@H]1C[C@H]1C(NC(=O)c1ccccc1)c1ccccc1 (stereo partly specified)	inactive	–
CN1CCN(c2cc(-c3ccc(N(C)C)cc3)ncn2)CC1	inactive	–
COc1ccc(N2CCN(C(=N)/C(C(C)=O)=C(\C)O)CC2)cc1	inactive	–
COC(=O)c1[nH]c2ccc(Br)cc2c1NC(=O)CN1CCN(C2CCCCC2)CC1	1 µM (active)	–
O=C(CCN1C(=O)C2C3C=CC(C3)C2C1=O)Nc1c(F)cccc1F (stereo unspecified)	inactive	–
Cc1c(Br)c([N+](=O)[O-])nn1C(C)C(=O)Nc1nccs1 (stereo unspecified)	inactive	–
O=C(Nc1ccc(Nc2ccc3c(c2)C(=O)c2ccccc2C3=O)c2c1C(=O)c1ccccc1C2=O)c1ccccc1	–	-5.75% [at 11.4 µM] (inactive)

Compound	AC50	activity, negative = inhibition
COc1ccc(S(=O)(=O)NCc2ccc(C(=O)N3CCN(c4ccccn4)CC3)cc2)cc1	inactive	–
COc1ccc(NC(=O)N2CC[C@@]3(CCCN(C(=O)c4cc(C(F)(F)F)cc(C(F)(F)F)c4)C3)C2)cc1	inactive	–
COc1cc(Br)c(C(C)NC(=O)c2cccc(Br)c2)cc1OC (stereo unspecified)	inactive	–
CC(=O)[C@@]1(O)CC[C@H]2[C@H]3C[C@@H](C)C4=CC(=O)C=C[C@]4(C)[C@@]3(F)[C@@H](O)C[C@]21C	inactive	–
COc1cccc(Nc2ncc3nc(-c4cccs4)c(=O)n(Cc4cccs4)c3n2)c1	inactive	–
Cc1ccc(NC(=S)c2nc3ccccc3s2)cc1	inactive	–
CCN(CC)c1ccc(N2C(=O)/C(=C\c3cccnc3)SC2=S)cc1	inactive	–
NCCS(=O)O	inactive	–
COc1cccc(C(CC(=O)Nc2cccc3ccccc23)NC(=O)c2ccccc2)c1 (stereo unspecified)	inactive	–
COCCn1c(=O)c(-c2ccc(F)c(F)c2)nc2cncnc21	inactive	–
CSc1nc(-c2ccccc2)nn1C(=O)c1ccccc1	inactive	–
O[C@@H](COc1ccc(Cl)cc1Cl)CN1CCCC1	0.316 µM (active)	–
Cc1cc(C)nc(Nc2n[nH]c(COc3cccc4ccccc34)n2)n1	inactive	–
CC[C@@]12CCCN3CCc4c(n(c5ccccc45)[C@](O)(C(=O)OC)C1)[C@H]32	inactive and 251 nM (active)	–
CC1CCC(C(C)C)C(OCC(O)CN2CCN(Cc3ccccc3)CC2)C1 (stereo unspecified)	0.112 µM (active)	–
COc1ccc(OC)c2[nH]c(=O)c(CCNS(=O)(=O)c3ccccc3)cc12	inactive	–
Cc1ccc(-n2nnnc2SCC(=O)NNC(=O)c2ccco2)c(C)c1	inactive	–
CCn1c(-c2ccc3ncccc3c2)n[nH]c1=S	inactive	–
CN(C)C(=O)c1ccc(-c2cncnc2NCCN2CCOCC2)cc1	inactive	–
Nc1c2c(nc3ccccc13)CCCC2	5.01 µM (active) and inactive	–
Cc1c(C)c2c(c(C)c1O)CC[C@@](C)(C(=O)O)O2	inactive	–
Cn1cnc2c(NCc3ccccc3)nc(NCCO)nc21	1.26 µM (active)	–
Cc1ccc(NC(=O)CN(C)C(=O)CSc2n[nH]c(N)n2)cc1	inactive	–

Compound	AC50	activity, negative = inhibition
FC(F)(F)c1ccccc1-c1ccc2ncnc(N3CCOCC3)c2c1	inactive	–
CC1CCN(CC(=O)N2c3ccccc3Sc3cc4ccccc4cc32)CC1	3.98 µM (active)	–
N=C(N)SCC(=O)O	–	-6.02% [at 11.4 µM] (inactive)
Cn1c(=O)n(C)c2cc(S(=O)(=O)O)ccc21	inactive	–
Cc1cc(=O)[nH]c2ccccc12	inactive	–
CCn1cc(C(=O)O)c(=O)c2cc(F)c(N3CCN[C@@H](C)C3)c(F)c21	inactive	–
N#Cc1cccc(NC(=O)N2CCCC3(CCN(C(=O)c4cc(C(F)(F)F)cc(C(F)(F)F)c4)CC3)C2)c1	inactive	–
COC(=O)C1=C(C)NC(C)=C(C(=O)OC(C)C)[C@H]1c1cccc2nonc12	inactive	–
CCCC(C(=O)OCCN(CC)CC)(c1ccccc1)c1ccccc1	63.1 nM (active) and 15.8 nM (active)	–
O[C@H](CCCN1CCN(c2ncc(F)cn2)CC1)c1ccc(F)cc1	inactive	–
CO[C@@H]1COC(=O)CC=C[C@@H](C)[C@@H]2C=C[C@@H](O)[C@@H](COC(=O)C/C=C\[C@H]1C)O2	–	20% [at 11.4 µM] (inactive)
CCOC(=O)C1=NNC2(c3ccc(Cl)cc3)C(=O)N(c3cc(C)cc(C)c3)C(=O)C12 (stereo unspecified)	inactive	–
O=C(N/N=C/C=C/c1ccc([N+](=O)[O-])cc1)c1cccs1	inactive	–
CCOc1ccccc1C1C(C#N)=C(N)Oc2n[nH]c(CC)c21 (stereo unspecified)	inactive	–
C[C@](O)(c1ccccc1)c1nccc2ccccc12	–	-11.5% [at 11.4 µM] (inactive)
Cc1cc(OC(=O)c2ccc(Cl)cc2)cc(=O)n1C	inactive	–
O=c1oc(-c2ccco2)nc2c1cnn2-c1ccccc1	inactive	–
COCCn1c(=O)c(-c2ccc(F)cc2)nc2cnc(Oc3ccccc3)nc21	inactive	–
CC(C)NC[C@H](O)c1ccc2ccccc2c1	3.16 µM (active) and inactive	–
O=C(NCC1CCCO1)c1nn2c(c1Cl)NC(c1ccc(F)cc1)CC2C(F)(F)F (stereo unspecified)	inactive	–
C/C(=N\NC(=O)c1cccc(C)c1)c1cccc(NC(=O)c2ccco2)c1	inactive	–
CN(N=O)c1ccc(/C=C\c2ccnc3ccccc23)cc1	–	-11% [at 11.4 µM] (inactive)
CCOC(=O)CN1C(=O)Nc2ccc(Br)cc2C1c1ccccc1 (stereo unspecified)	inactive	–

Compound	AC50	activity, negative = inhibition
COc1cc(/C=N/NC(=O)c2cccc([N+](=O)[O-])c2)ccc1OCc1ccc(C)cc1	inactive	–
COc1ccc(-c2noc(C3CCCN(C(=O)c4ccccc4OC)C3)n2)cc1OC (stereo unspecified)	inactive	–
CN1CCN(c2ncc3nc(-c4cccs4)c(=O)n(CCc4ccccc4)c3n2)CC1	inactive	–
C[C@H]1[C@@H](O)[C@@H](C)\C=C/C=C\C=C/C=C\C=C/C=C\C=C/[C@@H](O[C@H]2O[C@@H](C)[C@@H](O)[C@@H](N)[C@@H]2O)C[C@@H]2O[C@](O)(C[C@@H](O)C[C@@H](O)[C@@H](O)CC[C@@H](O)C[C@@H](O)CC(=O)O[C@H]1C)C[C@@H](O)[C@H]2C(=O)O (stereo in doubt)	inactive	–
C[C@@H](CN(C)C)CN1c2ccccc2CCc2ccccc21	12.6 µM (active) and 5.01 µM (active)	–
Nc1c2c(=O)oc(-c3ccccc3)cc2nn1-c1ccccc1	5.01 µM (active)	–
Cc1ccc2oc(-c3cccc(NC(=S)NC(=O)/C=C/c4ccco4)c3)nc2c1	inactive	–
CC(C)CN=C(N)N=C(N)N	–	7.41% [at 11.4 µM] (inactive)
CO[C@@H](C(C)C)[C@@H](C)[C@@H]1OC(=O)C[C@@H]1O	–	-14.8% [at 11.4 µM] (inactive)
CCN(CC)CCCNC(=O)C1CCC(=O)N(c2ccc(OC)cc2)C1c1ccc(F)cc1 (stereo unspecified)	inactive	–
C(=C1/CCCC2=C1Nc1ncnn1C2c1ccccc1)/c1ccccc1 (stereo unspecified)	inactive	–
Cn1c(=O)c(-c2ccc(F)cc2)nc2cnc(Oc3ccccc3)nc21	inactive	–
CCc1ccccc1NC(=O)c1nnn(CC(=O)Nc2cccc(C)c2C)c1N	inactive	–
Cc1ccc(C)c(Nc2nc3nonc3nc2N2CCOCC2)c1	inactive	–
CCN1C(=O)C=CC1=O	inactive	–
CCN1C(=O)C(O)(CC(=O)/C=C/C=C/c2ccccc2)c2ccccc21 (stereo unspecified)	inactive	–
CN(C)CCNC(=O)C(C(=O)c1ccc(F)cc1)n1ccccc1=O (stereo unspecified)	inactive	–
NNc1nncc2ccccc12	inactive	–
Cc1cc2nc(C3CCCN(C(=O)NCc4ccccc4)C3)[nH]c2cc1C (stereo unspecified)	5.01 µM (active)	–
Nc1nc2c(c(=O)[nH]1)CN(c1ccc(S(N)(=O)=O)cc1)CN2	–	-2.27% [at 11.4 µM] (inactive)
Clc1ccc2c(c1)C(c1cccs1)=NNC(c1cccnc1)=N2	10 µM (active)	–
c1ccc(SCc2nc3ccccc3[nH]2)cc1	10 µM (active)	–
